According to publication PMC5540273 (PLoS ONE, 2017):

Test system: PRKCE
Conditions: concentration: 1 μM, replicates: in singlicate; n = 1
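Also: KINOMEscan kinase panel screen.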

| SMILES | %Inh |
| --- | --- |
| CSc1ccc(-c2cc3ncnc(SCC(=O)O)c3s2)cc1 | 26% |
| CCc1nc(-c2cccc(C)c2)c(-c2ccnc(NCc3ccccc3)c2)s1 | 0% |
| COCCNC(=O)c1ccc(-c2cc(C(=O)NC3CC3)cc(F)c2C)cc1 [GW868318] | 36% |
| COc1ccc(COc2cc(-n3cnc4ccccc43)sc2C(N)=O)cc1 [GSK1024304] | 0% |
| COc1cc2ncn(-c3cc(OCc4sccc4Cl)c(C(N)=O)s3)c2cc1OC [GSK448459] | 0% |
| O=C(NCCNc1ccnc(Nc2ccc(F)cc2)n1)c1cc2ccccc2s1 [GSK1379874] | 5% |
| Cc1cccc(-c2nc(Nc3ccc4ncsc4c3)c3ccccc3n2)n1 [GW867588] | 27% |
| c1ccc(-c2n[nH]cc2-c2ccnc3ccccc23)nc1 [GW271431] | 3% |
| O=C(NCCNc1ccnc(Nc2ccc(F)cc2)n1)Nc1ccccc1F [GSK1379880] | 0% |
| Cc1nnc(-c2ccc3occ(-c4ccc(C(C)O)cc4)c3c2)o1 (stereo not drawn) | 0% |
| NS(=O)(=O)c1cccc(-c2ccc3nccc(-c4cccc(S(N)(=O)=O)c4)c3c2)c1 [GW867253] | 18% |
| CCCCCc1nc2c(N)ncnc2n1CCCCC [SKF-97255] | 0% |
| Cl.Oc1cccc(Nc2ccnc3cc(-c4ccncc4)ccc23)c1 [GW494601] | 7% |
| Fc1ccc(-c2ncn(CCCN3CCOCC3)c2-c2cccnc2)cc1 [SB-211743] | 0% |
| Cc1ccc(C(=O)NCC(N)=O)cc1-n1c(C)cc(OCc2ccc(F)cc2F)c(Br)c1=O | 2% |
| NS(=O)(=O)CCc1cccc(Nc2nccc(-c3c(-c4cccc(NC(=O)c5c(F)cccc5F)c4)nn4ccccc34)n2)c1 [GSK336735] | 0% |
| COC(=O)Nc1nc2cc(Oc3ccc(NC(=O)Nc4cc(F)ccc4F)cc3)ccc2[nH]1.Cl [GW701424] | 12% |

| SMILES | %Inh |
| --- | --- |
| Cc1cn2c(=O)cc(N3CCOCC3)nc2n1Cc1cccc(Cl)c1Cl [GSK2334006] | 13% |
| N#Cc1c(N2CCOCC2)sc(-c2ccn[nH]2)c1-c1ccc(Cl)cc1 | 0% |
| Cc1cccc(Cn2ccn3c(=O)cc(N4CCOCC4)nc23)c1 [GSK2297542] | 2% |
| COc1ccc(CNC(=O)NC2CCN(c3ccnc(Nc4ccc(OC)cc4)n3)C2)cc1 (stereo not drawn) [GSK1379727] | 15% |
| c1ccc(-c2cc(-c3c[nH]nc3-c3ccccn3)ccn2)cc1 [GW576604] | 0% |
| COc1cc2c(cc1OCCN1CCN(C)CC1)ncc1c3ccc(C#N)cc3[nH]c21 | 0% |
| COc1ccc(Nc2nccc(N3CCC(NC(=O)Nc4cccc(C(C)=O)c4)C3)n2)cc1 (stereo not drawn) [GSK1379731] | 0% |
| Cc1ccc(NC(=O)c2ccnc(N3CCN(C)CC3)c2)cc1-c1ccc(C(=O)NCC2CC2)cc1 [GW775604] | 0% |
| Cc1c(Cn2c(C)nn3c(=O)cc(N4CCOC(C)C4)nc23)cccc1C(F)(F)F (stereo not drawn) [GSK2344444] | 0% |
| O=C(NCCCN1CCOCC1)c1cccc(Nc2nccc(Nc3ccc(Oc4ccccc4)cc3)n2)c1 [GW663929] | 4% |
| Nc1nc(-c2ccc3c(N)n[nH]c3c2)cc(N2CCCC2)n1 [GSK2227430] | 0% |
| Nc1nccc(-c2c(-c3ccc(F)cc3)ncn2C2CCN(CC(F)(F)F)CC2)n1 [SB-236560] | 19% |
| COc1ccc(S(=O)(=O)NC2CCN(c3cc(C)nc(Nc4cccc(C#N)c4)n3)CC2)cc1.O=C(O)C(F)(F)F [GSK1653539] | 0% |
| CN(C1=C(c2ccccc2)C(=O)NC1=O)c1ccccc1 [SB-334860] | 22% |
| CN1c2ccc(CNc3ccc(F)cc3)cc2-c2c(cnn2C)S1(=O)=O | 5% |
| COc1cc(Nc2nccc(N3CCC(NC(=O)c4cccc(NC(C)=O)c4)C3)n2)cc(OC)c1OC (stereo not drawn) [GSK1379754] | 0% |

Test system: PRKCH
Conditions: concentration: 1 μM, replicates: in singlicate; n = 1

| SMILES | %Inh |
| --- | --- |
| CSc1ccc(-c2cc3ncnc(SCC(=O)O)c3s2)cc1 | 2% |
| CCc1nc(-c2cccc(C)c2)c(-c2ccnc(NCc3ccccc3)c2)s1 | 0% |
| COCCNC(=O)c1ccc(-c2cc(C(=O)NC3CC3)cc(F)c2C)cc1 [GW868318] | 0% |
| COc1ccc(COc2cc(-n3cnc4ccccc43)sc2C(N)=O)cc1 [GSK1024304] | 0% |
| COc1cc2ncn(-c3cc(OCc4sccc4Cl)c(C(N)=O)s3)c2cc1OC [GSK448459] | 0% |
| O=C(NCCNc1ccnc(Nc2ccc(F)cc2)n1)c1cc2ccccc2s1 [GSK1379874] | 17% |
| Cc1cccc(-c2nc(Nc3ccc4ncsc4c3)c3ccccc3n2)n1 [GW867588] | 0% |
| c1ccc(-c2n[nH]cc2-c2ccnc3ccccc23)nc1 [GW271431] | 9% |
| O=C(NCCNc1ccnc(Nc2ccc(F)cc2)n1)Nc1ccccc1F [GSK1379880] | 0% |
| Cc1nnc(-c2ccc3occ(-c4ccc(C(C)O)cc4)c3c2)o1 (stereo not drawn) | 0% |
| NS(=O)(=O)c1cccc(-c2ccc3nccc(-c4cccc(S(N)(=O)=O)c4)c3c2)c1 [GW867253] | 0% |
| CCCCCc1nc2c(N)ncnc2n1CCCCC [SKF-97255] | 7% |
| Cl.Oc1cccc(Nc2ccnc3cc(-c4ccncc4)ccc23)c1 [GW494601] | 0% |
| Fc1ccc(-c2ncn(CCCN3CCOCC3)c2-c2cccnc2)cc1 [SB-211743] | 0% |
| Cc1ccc(C(=O)NCC(N)=O)cc1-n1c(C)cc(OCc2ccc(F)cc2F)c(Br)c1=O | 1% |
| NS(=O)(=O)CCc1cccc(Nc2nccc(-c3c(-c4cccc(NC(=O)c5c(F)cccc5F)c4)nn4ccccc34)n2)c1 [GSK336735] | 32% |
| COC(=O)Nc1nc2cc(Oc3ccc(NC(=O)Nc4cc(F)ccc4F)cc3)ccc2[nH]1.Cl [GW701424] | 5% |

| SMILES | %Inh |
| --- | --- |
| Cc1cn2c(=O)cc(N3CCOCC3)nc2n1Cc1cccc(Cl)c1Cl [GSK2334006] | 28% |
| N#Cc1c(N2CCOCC2)sc(-c2ccn[nH]2)c1-c1ccc(Cl)cc1 | 2% |
| Cc1cccc(Cn2ccn3c(=O)cc(N4CCOCC4)nc23)c1 [GSK2297542] | 31% |
| COc1ccc(CNC(=O)NC2CCN(c3ccnc(Nc4ccc(OC)cc4)n3)C2)cc1 (stereo not drawn) [GSK1379727] | 17% |
| c1ccc(-c2cc(-c3c[nH]nc3-c3ccccn3)ccn2)cc1 [GW576604] | 0% |
| COc1cc2c(cc1OCCN1CCN(C)CC1)ncc1c3ccc(C#N)cc3[nH]c21 | 0% |
| COc1ccc(Nc2nccc(N3CCC(NC(=O)Nc4cccc(C(C)=O)c4)C3)n2)cc1 (stereo not drawn) [GSK1379731] | 0% |
| Cc1ccc(NC(=O)c2ccnc(N3CCN(C)CC3)c2)cc1-c1ccc(C(=O)NCC2CC2)cc1 [GW775604] | 0% |
| Cc1c(Cn2c(C)nn3c(=O)cc(N4CCOC(C)C4)nc23)cccc1C(F)(F)F (stereo not drawn) [GSK2344444] | 0% |
| O=C(NCCCN1CCOCC1)c1cccc(Nc2nccc(Nc3ccc(Oc4ccccc4)cc3)n2)c1 [GW663929] | 0% |
| Nc1nc(-c2ccc3c(N)n[nH]c3c2)cc(N2CCCC2)n1 [GSK2227430] | 5% |
| Nc1nccc(-c2c(-c3ccc(F)cc3)ncn2C2CCN(CC(F)(F)F)CC2)n1 [SB-236560] | 0% |
| COc1ccc(S(=O)(=O)NC2CCN(c3cc(C)nc(Nc4cccc(C#N)c4)n3)CC2)cc1.O=C(O)C(F)(F)F [GSK1653539] | 11% |
| CN(C1=C(c2ccccc2)C(=O)NC1=O)c1ccccc1 [SB-334860] | 6% |
| CN1c2ccc(CNc3ccc(F)cc3)cc2-c2c(cnn2C)S1(=O)=O | 0% |
| COc1cc(Nc2nccc(N3CCC(NC(=O)c4cccc(NC(C)=O)c4)C3)n2)cc(OC)c1OC (stereo not drawn) [GSK1379754] | 2% |
